Screening results from PubChem BioAssay.
KB-3-1 tox: KB-3-1 parental cell cytotoxicity | KB-3-1 viability, CellTiter-Glo ATP luminescence, 72 h | Potency, µM (highest dose often 46.1 µM), hits mostly cytotoxic | 400,000 compounds, 1.4% hits; also: % is scaled to controls: 0 for no effect and ±100 for the full control effect; nearly all actives have a fitted effect of over 60% in size
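Using CellTiter-Glo luminescence, growth of non-resistant KB-3-1 adenocarcinoma cells is assessed 72 h after pin-tool compound addition at 37 °C. Normalized responses across the concentration series yield fitted curves.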
KB-V1 cytotox: KB-V1 MDR subline cytotoxicity | AID 1347076 | Potency, µM (highest dose often 46.1 µM), most hits filed as cytotoxic | 400,000 compounds, 3.4% hits | KB-V1 MDR cells viability, CellTiter-Glo, 72 h; also: % is scaled to controls: 0 for no effect and ±100 for the full control effect; nearly all actives have a fitted effect of over 60% in size
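qHTS viability screen in drug-selected KB-V1 MDR cells: 72 h compound treatment at 37 degrees C, ATP luminescence end point.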
VP16 counter: inhibits Gal4-VP16 luciferase reporter, ROR gamma counter-screen; Drosophila S2 Gal4-VP16 UAS-luciferase, luminescence, 20 h; Potency, µM (doses to about 53.6 µM), inactives show at the highest dose activity, negative = inhibition, most hits filed as inhibitors; 310,000 compounds, 3.5% hits; AID 2546;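 also: Gal4-VP16 expression switched on by copper sulfate through the metallothionein promoter; % is scaled to controls: 0 for no effect and ±100 for the full control effect; nearly all actives have a fitted effect of over 50% in size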
MCF10A rerep: DNA re-replication induction in MCF 10a cells; MCF 10A DNA re-replication, Hoechst nuclear intensity, 48 h; Potency, µM (doses to about 46.1 µM), inactives show at the highest dose activity, positive = re-replication, most hits filed as activators; 350,000 compounds, 2.9% hits; also: % of control where 0% means no effect; nearly all actives have a fitted effect of over 50% in size
SW480 rereplic: induces DNA re-replication in SW480 colon adenocarcinoma cells. SW480 DNA re-replication, Hoechst DNA content imaging, 48 h. Potency, µM (titrated, usually from 46.1 µM), inactives show top-dose re-replication activation, usual class: activators. 340,000 compounds, 1.8% hits; also: % of control where 0% means no effect; nearly all actives have a fitted effect of over 55% in size
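Hoechst fluorescence of nuclei (405 nm excitation, 500-530 nm emission) measured by plate-scanning imager after 48 hr compound exposure at 37 C; re-replication scored as increased number of nuclei with elevated intensity.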
RORg inh: ROR gamma (mouse) transcription inhibition; P51450; Drosophila S2 Gal4-RORgamma UAS-luciferase reporter, 20 h; Potency, µM (titrated, usually from 53.6 µM), inactives show at the highest dose activity change, negative = inhibition, hits mostly inhibitors; 310,000 compounds, 5.4% hits; also: % is scaled to controls: 0 for no effect and ±100 for the full control effect; nearly all actives have a fitted effect of over 60% in size
Target sequence (P51450 whole entry, looked up, the tested form may be a part): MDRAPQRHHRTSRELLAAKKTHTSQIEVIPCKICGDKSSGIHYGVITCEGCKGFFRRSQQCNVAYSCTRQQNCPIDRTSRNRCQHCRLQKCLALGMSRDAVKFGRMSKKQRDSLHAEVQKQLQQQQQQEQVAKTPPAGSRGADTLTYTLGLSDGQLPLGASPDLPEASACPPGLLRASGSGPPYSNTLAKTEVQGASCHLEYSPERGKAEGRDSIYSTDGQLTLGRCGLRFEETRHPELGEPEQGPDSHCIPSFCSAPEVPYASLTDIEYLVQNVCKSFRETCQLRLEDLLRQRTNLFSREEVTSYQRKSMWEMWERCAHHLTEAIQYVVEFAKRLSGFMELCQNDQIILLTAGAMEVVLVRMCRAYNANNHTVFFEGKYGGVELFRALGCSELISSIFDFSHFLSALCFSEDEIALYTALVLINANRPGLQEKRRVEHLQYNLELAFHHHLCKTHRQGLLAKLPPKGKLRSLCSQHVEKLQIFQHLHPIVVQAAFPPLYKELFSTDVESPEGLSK
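A Gal4/UAS one-hybrid system in insect cells: metallothionein-promoter Gal4–ROR gamma fusion plus Photinus luciferase reporter. Copper sulfate 700 uM final, 20 hr ambient incubation, luminescent detection after 10 min with reagent.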
Numbers without * were called inactive; i = inactive; ? = inconclusive; nt = no result given; [ ] = remark or other dose. Rows were chosen to be rich in hits. Some 10% of all compounds tested hit in one or more screens of this group. Calls follow the shape of the dose curve; as a rule, active = well fitted curve in the direction sought with a large enough effect; inconclusive = small, poorly fitted or top-dose-only effect, or another doubt; inactive = no such curve, though single readings can be large; an effect the other way counts as inactive or inconclusive. Potency is read from the fitted curve at half-maximal effect.

SMILES	KB-3-1 tox	KB-V1 cytotox	VP16 counter	MCF10A rerep	SW480 rereplic	RORg inh
COc1ccc(C(=O)Nc2ccccc2NC(=O)c2ccc(OC)cc2)cc1	i	i	nt	8%	-11%	nt
Cc1cccc(C)c1Nc1nc2ccccc2o1	i	i	?	-3%	-6%	16µM*
CC(C)c1c(C(=O)N/N=C/c2cccc(OCc3ccccc3)c2)nnn1-c1nonc1N	i	i	-2%	16µM*	-17%	?
COC(=O)c1ccc(Cn2c(SCc3ccccc3)nc3ccncc32)cc1	i	i	nt	nt	nt	nt
CCOc1ccc2nc(N3C(=O)/C(=C/c4ccc(Cl)cc4)NC3=S)sc2c1	?	?	1.6µM*	-1%	1%	1.1µM*
Cc1[nH]n(-c2ccccc2)c(=O)c1/C=N/NC(=O)c1ccc(O)cc1O	?	?	7.1µM*	9%	?	1.8µM*
O=C(Nc1cnn(Cc2ccc(Cl)cc2Cl)c1)c1cc(-c2cccs2)on1	i	?	-22%	-11%	-7%	-40%
COc1ccc(N2CCC(CNC(=O)Nc3ccc(C)c(C)c3)C2)cc1 (stereo not given)	i	i	-1%	15%	0%	20%
CCc1nc2c(OCC(=O)c3ccc(F)cc3)cccn2c1N(C)C(=O)c1cccs1	i	i	nt	nt	nt	nt
C=CCn1c2ccccc2c2nnc(SCCCn3c(=O)[nH]c4ccccc43)nc21	?	?	?	21µM*	-2%[9.22 µM]	5%
O=C1CCN(CCc2ccccc2)CCN1C(CSc1ccc(Br)cc1)c1ccccc1 (stereo not given)	nt	nt	24%	nt	nt	4%
CC(=O)N1CCc2cc(S(=O)(=O)NC3CCCc4ccccc43)ccc21 (stereo not given)	i	?	20µM*	-5%	0%	?
C=CCNc1nc(Cl)nc(Nc2ccccc2)n1	i	i	-6%	-1%	-4%	-15%
O=C(O)c1ccccc1N=Nc1ccc(O)cc1	i	i	nt	?	1.2µM*	nt
CC(c1ccccn1)N(Cc1ccco1)C(=S)Nc1cccc(F)c1 (stereo not given)	i	i	?	-12%	2%	13µM*
O=C(Cc1ccc(-n2cccc2)cc1)NCc1ccccc1Cl	?	i	5%	4.1µM*	18µM*	36%
Cc1nc2c(nc1C)C(=O)c1ccccc1C2=O	16µM*	9.2µM*	nt	5.8µM*	13µM*	nt
O=C(NNc1nc(-c2ccccc2)c2cc(Br)ccc2n1)c1ccc(S(=O)(=O)N2CCOCC2)cc1	i	?	13µM*	7%	?	7.9µM*
O=C(NCCN1CCOCC1)c1cc(-c2ccc(Cl)cc2)on1	i	21µM*	3%	-6%	3%	15%
Cn1c2ccccc2c(=O)c2cc(C#Cc3ccc(N)cc3)ccc21	i	i	12%	-3%	?	0%
CN(C)c1cccc(-c2nnc(SCCCC#N)o2)c1	i	21µM*	?	2%	-5%	11µM*
Cc1ccc(C(=O)c2coc3c2C(=O)C(=O)c2ccccc2-3)cc1	i	?	?	-3%	-3%	?
CC1CC(C)(C)NC(=S)N1CCC(=O)Nc1ccc2c(c1)OCCO2 (stereo not given)	23µM*	?	11%	?	?	-32%
CN(C)S(=O)(=O)Oc1ccsc1C(=O)Nc1cccc(Cl)c1Cl	?	21µM*	-2%	13%	-2%	-31%
CC(C)COc1ccc(C(=O)Nc2scc(-c3ccc(Cl)cc3Cl)c2C(N)=O)cc1	3.3µM*	3.7µM*	-6%	?	5%	45%
SMILES	KB-3-1 tox	KB-V1 cytotox	VP16 counter	MCF10A rerep	SW480 rereplic	RORg inh
COC(=O)c1ccccc1NC(=O)c1c(C)oc2ncn(C)c(=O)c12	i	i	nt	nt	nt	nt
COc1cccc2[nH]c3c(N4CCc5ccccc5C4)ncnc3c12	i	i	-1%	?	-2%	16%
COc1ccc(S(=O)(=O)Nc2cc3c(cc2NCc2ccccc2)n(C)c(=O)n3C)cc1	i	i	nt	nt	nt	nt
Cc1cc(NC(=O)CN(C)S(=O)(=O)c2ccc3c(c2)CCCC(=O)N3)ccc1Br	?	16µM*	nt	nt	nt	nt
Nc1nc(NCc2ccccc2)nc(NCc2ccccc2)c1[N+](=O)[O-]	i	16µM*	-3%	8%	0%	-11%
COCc1cc(=O)[nH]c(Nc2nc3ccccc3o2)n1	7.1µM*	i	?	?	?	3.5µM*
CCC1CCCCN1C(=O)CSc1n[nH]c(-c2ccccc2Cl)n1 (stereo not given)	i	i	nt	nt	nt	nt
CCOc1ccc(NC(=O)CN(C)C(=O)c2cccc3ccccc23)cc1OCC	?	?	nt	2%	-4%	nt
COc1cccc(-c2nn(C)c3sc(C(=O)NCc4ccc(C)o4)cc23)c1	?	?	20µM*	?	?	8%
CC(C)NC(=O)c1cc(C2CCCCN2S(=O)(=O)c2cccs2)on1 (stereo not given)	i	i	nt	nt	nt	nt
CCOC(=O)COc1ccc([N+](=O)[O-])cc1-c1ccnc2cc(-c3ccc(C)cc3)nn12	i	i	nt	nt	nt	nt
COc1ccc(C)cc1NC(=O)C1COc2ccccc2C1 (stereo not given)	i	i	nt	nt	nt	nt
CC(=O)c1c(C)[nH]c(C(=O)OCC(=O)Nc2cc(S(=O)(=O)N3CCCC3)ccc2Cl)c1C	?	13µM*	?	-63%	54%	?
C/C(=N\NC(=O)c1c(Cl)c(C)nn1C)c1ccc(NC(=O)c2ccncc2)cc1	i	i	-5%	3%	0%	-38%
CC1(C)C=Cc2c(cc3occ(-c4ccc5c(c4)OCO5)c(=O)c3c2O)O1	nt	nt	-13%	nt	nt	0%
CN(C)CCCNc1cc(C(C)(C)C)nc2c(-c3ccc(Cl)cc3)cnn12	i	?	14µM*	?	?	2µM*
CN1CCN(c2cc(-c3ccoc3)ncn2)CC1	nt	nt	-2%	nt	nt	0%
Cc1cc(Sc2nc(N)ncc2[N+](=O)[O-])ncn1	16µM*	i	?	?	?	0.79µM*
O=C1Cc2ccccc2C1=C1C=c2ccccc2=C1	?	i	nt	nt	nt	nt
CCCCCCc1ccc(OC(=O)c2ccncc2)cc1	i	i	-4%	5%	-11%	10%
